The values that follow come from PubChem BioAssay AID662 (National Center for Advancing Translational Sciences (NCATS), 2007).

The campaign covered roughly 71,000 compounds. About 1,800 (2.5%) were called active. Where a call stands in place of a potency, no number is given. About 26% were inconclusive and are not listed. This is one part of a sample in which actives are shown more often than they occur. The call rests on the fitted dose curve; in most records, active means well fitted activation curve with a large enough effect in the signal ratio, with a control signal flat (not every such curve was filed as active); inconclusive means small, poorly fitted or top-dose-only effect, or effect the other way, or a change in a side signal; inactive means flat fitted curve, though single readings scatter; the % refers to the signal ratio.
Potency means the concentration at half of the fitted maximal effect.

This assay can be described thus: Cell signaling CRE-BLA (Fsk stim). As to conditions: CHO CRE-bla reporter (cAMP response element driving beta-lactamase), forskolin EC10, beta-lactamase ratio; series mostly up to 38.2 µM. Put shortly: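 Beta-lactamase reporter under a cAMP responsive element in CHO cells; compounds tested in titration series against EC10 NKH 477, 3 h at 37 °C. Read-out: CCF4 FRET ratio 460nm/530nm (excitation 405nm) giving %Activity, fitted to AC50.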
In the case of `COc1ccc(C2C(C#N)=C(N)Oc3n[nH]c(C)c32)cc1CN1CCN(c2ccc(F)cc2)CC1` (configuration not stated), the Potency result is “inactive”.

For the compound `CC(C)(C)NC(=O)c1cc(NC(=O)c2ccco2)cc(NC(=O)c2ccco2)c1`, the Potency entry was “inactive”.

As to `Cc1nc(SC(C)C)[nH]c(=O)c1Cc1ccccc1`, the Potency result is “inactive”.

For `CCc1c(C)nc2cc(-c3cccs3)[nH]n2c1=O`, the Potency result was “inactive”.

Turning to `CCCCN(C)C(=O)c1ccc2c(c1)N(CC)C(=O)c1ccccc1S2(=O)=O`, the Potency result was “inactive”.

In the case of `CCC1(C)N(O)C(C)(C)C(c2ccc(OC)cc2)=[N+]1[O-]` (configuration not stated), the Potency result was “inactive”.

For `CCOC(=O)/C=c1\s/c(=C\c2ccccc2OC)c(=O)n1CC(=O)N1CCOCC1`, the Potency is 2.51 µM (active).

As to `O=C(O)CCSc1nnc(-c2ccccc2)n1-c1ccccc1`, the activity change, negative = inhibition is 13.7% [at 7.6 µM] (inactive).

For `Cc1ccnc(SCCn2c(N(C)Cc3ccccc3)nc3c2c(=O)n(C)c(=O)n3C)n1`, the Potency entry is “inactive”.

`COC(=O)c1ccc(Oc2nc(Nc3ccc(F)cc3)nc(N3CCCC3)n2)cc1`: the Potency is 3.16 µM (active).

Take `Cc1cc(/C=N/n2cnnc2)c(C)n1-c1ccc2ncccc2c1`: the Potency was 0.0631 µM (active).

As to `CC(C)CC1(C(=O)NCc2ccccn2)C=CCN1C(=O)c1ccccc1` (configuration not stated), the Potency result was “inactive”.

Consider `O=C(Nc1ncccn1)c1cccs1`, for which the Potency entry was “inactive”.

Regarding `COc1ccc(OC)c(NC(=O)Cn2c(=O)oc3ccccc32)c1`, the Potency entry was “inactive”.

Take `O=C(O)c1nccnc1C(=O)Nc1ccc(Br)cn1`: the Potency result is “inactive”.

For `COc1ccc(-n2c(=O)c(-c3cn(C)c4ccccc34)nc3cnc(OC)nc32)cc1`, the Potency was 0.2 µM (active).

Turning to `O=C(NCc1ccco1)c1nc(-c2ccccc2)n(-c2ccccc2)n1`, the Potency entry was “inactive”.

In the case of `CC(=O)N1[C@H](C)C=C[C@]1(Cc1ccccc1)C(=O)NCc1ccccn1`, the Potency result is “inactive”.

Take `c1ccc(Oc2ccccc2)cc1`: the Potency result is “inactive”.

As to `COC(=O)C1=C(C)N(C)C(C)=C(C(=O)OC)C1c1cccc(Br)c1`, the Potency result was “inactive”.

On to `O=C(CCSc1ccccc1)NCCSc1ccccn1`, for which the Potency result was “inactive”.

As to `C/C=C/C=C/C(=O)O`, the Potency entry is “inactive”.

Take `COC(=O)Cn1cc(C(=O)c2cccs2)c2ccccc21`: the Potency result was “inactive”.

Turning to `COc1cccc(C(=O)Nc2c3c(nn2-c2cccc(C)c2C)CS(=O)(=O)C3)c1OC`, the Potency was 7.94 µM (active).

Turning to `CCn1c(=N)c(S(=O)(=O)c2ccc(F)cc2)cc2c(=O)n3ccccc3nc21`, the Potency was 2 µM (active).

Regarding `Cc1ccc(NC(=O)CSc2nnc(-c3cnccn3)n2Cc2ccco2)cc1C`, the Potency entry was “inactive”.

In the case of `COc1cccc2c(=O)n(CC(=O)N3CCCCCC3)ccc12`, the Potency result is “inactive”.

Consider `N#Cc1cc2[nH]c(=O)c(=O)[nH]c2cc1[N+](=O)[O-]`, for which the Potency entry is “inactive”.

With `CCCCCCN(C(=O)CCCCCN1C(=O)NC(c2ccc(C(F)(F)F)cc2)C(C(=O)OCc2ccccc2)=C1C)C(C(=O)NCCCC)c1ccc(OCC(=O)OC)c(C(=O)OC)c1` (configuration not stated), the Potency entry is “inactive”.

With `CC(=O)c1cccc(NC(=O)c2ccncc2)c1`, the Potency entry was “inactive”.

Take `COc1ccccc1CNc1ncncc1-c1cccc(NS(C)(=O)=O)c1`: the Potency result is “inactive”.

As for `COCCn1c(=O)c(CCc2ccccc2)nc2cncnc21`, the Potency result is “inactive”.

On to `CCCSc1nc2c(c(=O)n(C)c(=O)n2C)n1Cc1ccc(C)cc1`, for which the Potency entry is “inactive”.

On to `CCOC(=O)C1CCN(C(=O)c2oc3ccc(S(=O)(=O)N4CCCCCC4)cc3c2C)CC1`, for which the Potency result was “inactive”.

Take `CC(=O)Nc1ccc(S(=O)(=O)N2CCSCC2)cc1`: the Potency result is “inactive”.

With `OC(CCl)CCl`, the Potency entry was “inactive”.

On to `O=C(NC1CCN(Cc2ccccc2)CC1)c1ccccc1F`, for which the Potency entry was “inactive”.

For the compound `Cc1ccc2oc(=O)ccc2c1`, the Potency result was “inactive”.

Take `c1ccc2cc(OCCN3CCCC3)ccc2c1`: the activity change, negative = inhibition was -1.69% [at 7.6 µM] (inactive).

On to `CCCC(C(=O)N1CCOCC1)N1C(=O)C2C3C=CC(C3)C2C1=O` (configuration not stated), for which the Potency entry is “inactive”.

As for `CCOc1ccc2cc(C#N)c(SCC(=O)OC)nc2c1`, the Potency entry is “inactive”.

In the case of `CCn1cc(C(=O)N2CCN(Cc3ccc4c(c3)OCO4)CC2)c2cc(OC)c(OC)cc2c1=O`, the Potency is 7.94 µM (active).

Take `c1cncc(CNc2ccnc(-c3ccc4c(c3)OCO4)n2)c1`: the Potency result was “inactive”.

With `CCCC(Cl)CCCC(Cl)CCC(Cl)CCC(Cl)CCC(Cl)CCCC(Cl)CCC` (configuration not stated), the Potency result is “inactive”.

Consider `Cc1nc2nc(SCC(=O)NCc3ccco3)nn2c(C)c1Cc1ccccc1`, for which the Potency result is “inactive”.

Turning to `COc1ccc(O)c(C=Nc2cc(C)on2)c1`, the Potency result is “inactive”.

As for `O=c1c2[nH]c3ccc(Cl)cc3c2ncn1Cc1ccccn1`, the Potency was 3.98 µM (active).

For `CCOC(=O)c1oc2ccccc2c1NC(=O)c1cccs1`, the Potency was 3.98 µM (active).

For `CCOc1cccc(=O)c2c(C)n(CC3CCCO3)c(C)c12` (configuration not stated), the Potency result was “inactive”.

On to `CCCCC(CC)CN` (configuration not stated), for which the Potency entry was “inactive”.

For the compound `COc1cccc(Cn2c(=O)c(-c3ccccc3)nc3cnc(OC)nc32)c1`, the Potency was 10 µM (active).

With `CC(=O)Nc1nc(C)c(Cc2ccccc2)c(=O)[nH]1`, the Potency result was “inactive”.

On to `COC(=O)CCCCCN1C(=O)NC(c2ccc(-c3ccccc3)cc2)C(C(=O)OCc2ccccc2)=C1C` (configuration not stated), for which the Potency result is “inactive”.

Consider `CCC[C@@H]1C[C@@]1(CCC)C(NC(=O)c1ccc(-c2ccccc2)cc1)c1cccc(Cl)c1` (some centres not stated), for which the Potency entry was “inactive”.

As to `COc1cccc(Cn2c(=O)c(CCc3ccccc3)nc3cnc(N(C)C)nc32)c1`, the Potency was 6.31 µM (active).

For `C#CCCCCCCCCCCCCCCCC(=O)O`, the Potency result was “inactive”.

As to `COc1ccc(-c2nc3cnc(Oc4ccccc4)nc3n(Cc3cccs3)c2=O)cc1`, the Potency is 3.98 µM (active).

Consider `NS(=O)(=O)c1ccc(NS(=O)(=O)/C=C/c2ccccc2)cc1`, for which the Potency result was “inactive”.

For the compound `COC(=O)c1ccc(C(NC(=O)OCc2ccccc2)/C(C)=C/[C@@H](C)C(=O)NCc2cc(C)on2)cc1` (some centres not stated), the Potency result is “inactive”.

Consider `CC(C)C[C@@H](CC(=O)N[C@@H](CCC(=O)O)CC(=O)O)NC(=O)[C@@H]1CCCC[C@H]1NC(=O)C[C@@H](NC(=O)C[C@H](Cc1c[nH]c2ccccc12)NC(=O)[C@@H]1CCCC[C@H]1N)C(C)C`, for which the Potency entry is “inactive”.

On to `CCOC(=O)Nc1ccccc1N1C(=O)c2ccccc2C1=O`, for which the Potency entry is “inactive”.

Consider `Cn1c(=O)c2c(nc(SCC(=O)Nc3ccccc3N3CCCCC3)n2C)n(C)c1=O`, for which the Potency entry is “inactive”.

For the compound `C[N+](C)(CCCCCC[N+](C)(C)CCCN1C(=O)c2cccc3cccc(c23)C1=O)CCCN1C(=O)c2cccc3cccc(c23)C1=O`, the Potency entry was “inactive”.

Take `CC1CCN(c2nc3c(c(=O)[nH]c(=O)n3C)n2CCCc2ccccc2)CC1`: the Potency result was “inactive”.

`COc1ccc(-c2nn3c(-c4ccccc4)nnc3s2)cc1OC`: the Potency is 3.16 µM (active).

With `O=C(Cl)c1ccccc1[N+](=O)[O-]`, the Potency entry is “inactive”.

As for `CCOC(=O)N1CCN(C(=O)C2CCN(c3ncnc4c3sc3cccc(F)c34)CC2)CC1`, the Potency result is “inactive”.

For the compound `CCn1c(COc2ccc(OC)cc2)nnc1SCC(=O)Nc1cc(OC)ccc1OC`, the Potency entry was “inactive”.

`CC(NC(=O)Nc1ccccc1)c1ccccc1` (configuration not stated): the Potency result was “inactive”.

Turning to `CSc1ncccc1C(=O)OCC(=O)N1CCOCC1`, the Potency result was “inactive”.

For `COC(=O)C(C)Sc1nc2c(c(=O)n(C)c(=O)n2C)n1Cc1cccc(C)c1` (configuration not stated), the Potency result was “inactive”.

For the compound `COc1ccccc1-n1c(CNC(=O)c2ccccc2)nnc1SCC(=O)Nc1nnc(C)s1`, the Potency result was “inactive”.

`O=C(O)c1c(Br)c(Br)c(Br)c(Br)c1C1c2ccc(O)cc2Oc2cc(O)ccc21`: the activity change, negative = inhibition is 4.42% [at 7.6 µM] (inactive).

`CC(=O)N1CCN(c2cccc(C)c2C)CC1`: the activity change, negative = inhibition is 1.32% [at 7.6 µM] (inactive).

With `COC(=O)c1ccc(S(=O)(=O)c2ccc(C(=O)OC)s2)s1`, the Potency entry was “inactive”.

Regarding `CCNC(=S)NCC`, the Potency result was “inactive”.

For `COc1ccc(C(=O)NCc2cn3ccccc3n2)cc1`, the Potency entry is “inactive”.

For `CCOC(=O)C1CCN(c2ncnc3c2oc2ccc(Br)cc23)CC1`, the Potency was 2.51 µM (active).

Regarding `CC1=NC2(CCCc3c2no[n+]3[O-])N(O)C1(C)C` (configuration not stated), the activity change, negative = inhibition is 8.65% [at 7.6 µM] (inactive).

On to `Cc1cnc(CNc2ncncc2-c2ccccc2Cl)cn1`, for which the Potency entry was “inactive”.

Consider `CC(C)(C)[Si](OCC[C@@H]1C[C@@]1(C)[C@@H](NP(=O)(c1ccccc1)c1ccccc1)c1ccccc1)(c1ccccc1)c1ccccc1`, for which the Potency result was “inactive”.

As to `Cc1nnc2sc(-c3ccco3)nn12`, the Potency entry is “inactive”.

In the case of `COc1ccc(N)c(C)c1`, the Potency result was “inactive”.

Take `COC(=O)Nc1nc2ccc(Sc3ccccc3)cc2[nH]1`: the Potency was 2.51 µM (active).

Consider `Cc1cccn2c(=O)c3cc(C#N)c(=O)n(CCCN4CCOCC4)c3nc12`, for which the Potency was 10 µM (active).

Regarding `Cc1nc(N2CCCC2C(=O)O)c2oc3ccccc3c2n1` (configuration not stated), the Potency result is “inactive”.

In the case of `Cn1c(=O)[nH]c(=O)c2c1nc(N1CCCCCC1)n2CC(=O)c1ccccc1`, the Potency entry is “inactive”.

Turning to `CCn1c(SCC(=O)Nc2nccs2)nnc1-c1ccncc1`, the Potency entry was “inactive”.

On to `COCCn1c(=O)c(-c2cccs2)nc2cncnc21`, for which the Potency is 12.6 µM (active).

For the compound `CC(=O)CC(C)C`, the Potency result is “inactive”.

Regarding `CC(=O)N1CCC(C(=O)Nc2nc(-c3ccccc3)ns2)CC1`, the Potency was 10 µM (active).

Take `Cc1nc2cnc(N3CCN(C)CC3)nc2n(C[C@H]2CCCO2)c1=O`: the Potency result is “inactive”.

Consider `Cc1ccc2nc(-c3ccccc3)cc(C(=O)O)c2c1`, for which the Potency entry was “inactive”.

On to `CSc1ccc(-c2c(C#N)c(N)nc3c2c(C)nn3-c2ccccc2)cc1`, for which the Potency was 10 µM (active).

Regarding `Cn1c(=O)c2c(nc(CN3CCOCC3)n2Cc2ccccc2)n(C)c1=O`, the Potency result was “inactive”.

As for `CCCc1nc2ccccc2c(C(=O)OCc2nnc(-c3cc(OC)c(OC)c(OC)c3)o2)c1CC`, the Potency was 0.501 µM (active).

Turning to `C1CCC2OC2C1` (configuration not stated), the Potency result is “inactive”.

Consider `Cn1c(=O)[nH]c(=O)c2c1nc(Br)n2CCCCSc1nc2ccccc2o1`, for which the Potency is 2.51 µM (active).

Consider `COc1cccc(-n2c(SCC(=O)NC3CCCCC3)nc3n[nH]c(C)c3c2=N)c1`, for which the Potency was 5.01 µM (active).

Regarding `CCCCCCCCCCCC(=O)O`, the Potency result is “inactive”.

For `COc1ccc(N2CCN(C(=O)CSc3ncnc4c3cnn4-c3ccc(OC)cc3)CC2)cc1`, the Potency entry was “inactive”.

For `c1ccc(CNc2ncncc2-c2cccnc2)cc1`, the Potency entry was “inactive”.

Take `CCCOc1ccc(C2c3c(oc4cc(C)c(C)cc4c3=O)C(=O)N2CCCN2CCOCC2)cc1` (configuration not stated): the Potency entry is “inactive”.

As to `c1csc(-c2cn3c(n2)SCC3)c1`, the Potency entry is “inactive”.

On to `O=C(O)Cc1ccc(NC(=O)c2cccs2)cc1`, for which the Potency entry is “inactive”.

As to `CC1CN(Cc2nc3c(c(=O)n(C)c(=O)n3C)n2Cc2cccc(Cl)c2)CC(C)O1` (configuration not stated), the Potency result is “inactive”.

`CCOc1ncccc1C(=O)OCc1cn2cc(Cl)ccc2n1`: the Potency was 10 µM (active).
